# Results taken from article PMC5540273 (PLoS ONE, 2017).
# Where two headings read alike, the source gives them in different places.
# What was measured:
# FYN = conditions: concentration: 1 μM, replicates: in singlicate; n = 1
# GAK = conditions: concentration: 1 μM, replicates: in singlicate; n = 1
# GCN2(Kin.Dom.2,S808G) = system: T1, GCN2(Kin.Dom.2,S808G); conditions: concentration: 1 μM, replicates: in singlicate; n = 1
# T1 construct: gene EIF2AK4
# GRK1 = conditions: concentration: 1 μM, replicates: in singlicate; n = 1
# GRK2 = system: T2, GRK2; conditions: concentration: 1 μM, replicates: in singlicate; n = 1
# T2 construct: gene ADRBK1
# GRK3 = system: T3, GRK3; conditions: concentration: 1 μM, replicates: in singlicate; n = 1
# T3 construct: gene ADRBK2
# GRK4 = conditions: concentration: 1 μM, replicates: in singlicate; n = 1
# GRK7 = conditions: concentration: 1 μM, replicates: in singlicate; n = 1
# GSK3A = conditions: n = 1
# GSK3B = conditions: n = 1
# HASPIN = system: T4, HASPIN; conditions: concentration: 1 μM, replicates: in singlicate; n = 1
# T4 construct: gene GSG2
# HCK = conditions: concentration: 1 μM, replicates: in singlicate; n = 1
# HIPK1 = conditions: concentration: 1 μM, replicates: in singlicate; n = 1
# HIPK2 = conditions: concentration: 1 μM, replicates: in singlicate; n = 1
# HIPK3 = conditions: concentration: 1 μM, replicates: in singlicate; n = 1
# HIPK4 = conditions: concentration: 1 μM, replicates: in singlicate; n = 1
# HPK1 = conditions: concentration: 1 μM, replicates: in singlicate; n = 1
# HUNK = conditions: concentration: 1 μM, replicates: in singlicate; n = 1
# ICK = conditions: concentration: 1 μM, replicates: in singlicate; n = 1
# IGF1R = conditions: concentration: 1 μM, replicates: in singlicate; n = 1
# [1] = concentration: 1 μM, replicates: in singlicate
# 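Further: KINOMEscan kinase panel screen.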
smiles,measurement,setting,value
NCCCC(NC(=O)c1cc(Br)c(-c2ccnc3[nH]ccc23)s1)c1ccccc1.O=C(O)C(F)(F)F.O=C(O)C(F)(F)F (centres unmarked) [GSK1287544],%Inh,FYN,2%
same,%Inh,GAK,23%
same,%Inh,"GCN2(Kin.Dom.2,S808G)",7%
same,%Inh,GRK1,68%
same,%Inh,GRK2,75%
same,%Inh,GRK3,85%
same,%Inh,GRK4,57%
same,%Inh,GRK7,83%
same,%Inh,GSK3A; [1],0%
same,%Inh,GSK3B; [1],15%
same,%Inh,HASPIN,95.7%
same,%Inh,HCK,0%
same,%Inh,HIPK1,39%
same,%Inh,HIPK2,14%
same,%Inh,HIPK3,62%
same,%Inh,HIPK4,82%
same,%Inh,HPK1,62%
same,%Inh,HUNK,0%
same,%Inh,ICK,23%
same,%Inh,IGF1R,2%
CN1CCN(CCCNc2nccc(-c3c(-c4ccc(F)cc4)nn4cc(C(F)(F)F)ccc34)n2)CC1 [GW621581],%Inh,FYN,0%
same,%Inh,GAK,78%
same,%Inh,"GCN2(Kin.Dom.2,S808G)",4%
same,%Inh,GRK1,0%
same,%Inh,GRK2,4%
same,%Inh,GRK3,0%
same,%Inh,GRK4,8%
same,%Inh,GRK7,0%
same,%Inh,GSK3A; [1],25%
same,%Inh,GSK3B; [1],3%
same,%Inh,HASPIN,0%
same,%Inh,HCK,14%
same,%Inh,HIPK1,0%
same,%Inh,HIPK2,2%
same,%Inh,HIPK3,0%
same,%Inh,HIPK4,0%
same,%Inh,HPK1,30%
same,%Inh,HUNK,0%
same,%Inh,ICK,0%
same,%Inh,IGF1R,0%
COc1cc(Nc2nccc(N3CCC(NC(=O)Nc4cccc(C(C)=O)c4)C3)n2)cc(OC)c1OC (centres unmarked) [GSK1379753],%Inh,FYN,40%
same,%Inh,GAK,34%
same,%Inh,"GCN2(Kin.Dom.2,S808G)",0%
same,%Inh,GRK1,2%
same,%Inh,GRK2,0%
same,%Inh,GRK3,16%
same,%Inh,GRK4,0%
same,%Inh,GRK7,0%
same,%Inh,GSK3A; [1],0%
same,%Inh,GSK3B; [1],1%
same,%Inh,HASPIN,0%
same,%Inh,HCK,0%
same,%Inh,HIPK1,0%
same,%Inh,HIPK2,0%
same,%Inh,HIPK3,3%
same,%Inh,HIPK4,0%
same,%Inh,HPK1,55%
same,%Inh,HUNK,0%
same,%Inh,ICK,11%
same,%Inh,IGF1R,0%
CCn1c(-c2nonc2N)nc2c(C#CC(C)(C)O)ncc(OCCCCN)c21.O=C(O)C(F)(F)F.O=C(O)C(F)(F)F [GSK507274],%Inh,FYN,0%
same,%Inh,GAK,41%
same,%Inh,"GCN2(Kin.Dom.2,S808G)",13%
same,%Inh,GRK1,65%
same,%Inh,GRK2,0%
same,%Inh,GRK3,44%
same,%Inh,GRK4,21%
same,%Inh,GRK7,75%
same,%Inh,GSK3A; 1 µM,78%
same,%Inh,GSK3B; 1 µM,100%
same,%Inh,HASPIN,0%
same,%Inh,HCK,0%
same,%Inh,HIPK1,47%
same,%Inh,HIPK2,57%
same,%Inh,HIPK3,100%
same,%Inh,HIPK4,0%
same,%Inh,HPK1,49%
same,%Inh,HUNK,0%
same,%Inh,ICK,11%
same,%Inh,IGF1R,12%
Cl.c1ccc(-c2ccc3c(Nc4ccc5[nH]ccc5c4)ccnc3c2)nc1 [GW440138],%Inh,FYN,46%
same,%Inh,GAK,64%
same,%Inh,"GCN2(Kin.Dom.2,S808G)",0%
same,%Inh,GRK1,0%
same,%Inh,GRK2,0%
same,%Inh,GRK3,50%
same,%Inh,GRK4,0%
same,%Inh,GRK7,0%
same,%Inh,GSK3A; [1],26%
same,%Inh,GSK3B; [1],0%
same,%Inh,HASPIN,23%
same,%Inh,HCK,19%
same,%Inh,HIPK1,0%
same,%Inh,HIPK2,0%
same,%Inh,HIPK3,0%
same,%Inh,HIPK4,0%
same,%Inh,HPK1,10%
same,%Inh,HUNK,0%
same,%Inh,ICK,0%
same,%Inh,IGF1R,40%
COC(=O)Nc1nc2ccc(Oc3ccc(NC(=O)Nc4cc(C(F)(F)F)ccc4F)cc3)cc2n1C.Cl [GW692089],%Inh,FYN,0%
same,%Inh,GAK,0%
same,%Inh,"GCN2(Kin.Dom.2,S808G)",0%
same,%Inh,GRK1,0%
same,%Inh,GRK2,0%
same,%Inh,GRK3,49%
same,%Inh,GRK4,6%
same,%Inh,GRK7,0%
same,%Inh,GSK3A; [1],9%
same,%Inh,GSK3B; [1],0%
same,%Inh,HASPIN,50%
same,%Inh,HCK,0%
same,%Inh,HIPK1,0%
same,%Inh,HIPK2,3%
same,%Inh,HIPK3,0%
same,%Inh,HIPK4,69%
same,%Inh,HPK1,0%
same,%Inh,HUNK,12%
same,%Inh,ICK,0%
same,%Inh,IGF1R,0%
COc1ccc(Nc2nccc(N3CCC(NC(=O)Nc4cccc(OC)c4)C3)n2)cc1 (centres unmarked) [GSK1379742],%Inh,FYN,0%
same,%Inh,GAK,23%
same,%Inh,"GCN2(Kin.Dom.2,S808G)",6%
same,%Inh,GRK1,0%
same,%Inh,GRK2,0%
same,%Inh,GRK3,22%
same,%Inh,GRK4,0%
same,%Inh,GRK7,0%
same,%Inh,GSK3A; [1],13%
same,%Inh,GSK3B; [1],2%
same,%Inh,HASPIN,10%
same,%Inh,HCK,0%
same,%Inh,HIPK1,0%
same,%Inh,HIPK2,28%
same,%Inh,HIPK3,19%
same,%Inh,HIPK4,0%
same,%Inh,HPK1,56%
same,%Inh,HUNK,24%
same,%Inh,ICK,0%
same,%Inh,IGF1R,0%
Cl.Cl.NCC(NC(=O)c1cc(-c2ccccc2)c(-c2ccnc3[nH]ccc23)s1)c1ccccc1 (centres unmarked) [GSK1321561],%Inh,FYN,59%
same,%Inh,GAK,86%
same,%Inh,"GCN2(Kin.Dom.2,S808G)",0%
same,%Inh,GRK1,9%
same,%Inh,GRK2,0%
same,%Inh,GRK3,15%
same,%Inh,GRK4,0%
same,%Inh,GRK7,25%
same,%Inh,GSK3A; [1],31%
same,%Inh,GSK3B; [1],26%
same,%Inh,HASPIN,90.3%
same,%Inh,HCK,0%
same,%Inh,HIPK1,18%
same,%Inh,HIPK2,28%
same,%Inh,HIPK3,47%
same,%Inh,HIPK4,50%
same,%Inh,HPK1,68%
same,%Inh,HUNK,11%
same,%Inh,ICK,3%
same,%Inh,IGF1R,0%
COc1ccc(-c2coc3ccc(-c4nnc(SCc5ccc(OC)c(C(F)(F)F)c5)o4)cc23)cc1,%Inh,FYN,3%
same,%Inh,GAK,10%
same,%Inh,"GCN2(Kin.Dom.2,S808G)",0%
same,%Inh,GRK1,19%
same,%Inh,GRK2,0%
same,%Inh,GRK3,0%
same,%Inh,GRK4,0%
same,%Inh,GRK7,21%
same,%Inh,GSK3A; [1],25%
same,%Inh,GSK3B; [1],4%
same,%Inh,HASPIN,0%
same,%Inh,HCK,38%
same,%Inh,HIPK1,12%
same,%Inh,HIPK2,17%
same,%Inh,HIPK3,14%
same,%Inh,HIPK4,0%
same,%Inh,HPK1,4%
same,%Inh,HUNK,0%
same,%Inh,ICK,7%
same,%Inh,IGF1R,12%
Oc1cc(Nc2ccnc3cc(I)ccc23)ccc1F [GW552771],%Inh,FYN,62%
same,%Inh,GAK,85%
same,%Inh,"GCN2(Kin.Dom.2,S808G)",8%
same,%Inh,GRK1,0%
same,%Inh,GRK2,0%
same,%Inh,GRK3,65%
same,%Inh,GRK4,10%
same,%Inh,GRK7,0%
same,%Inh,GSK3A; [1],17%
same,%Inh,GSK3B; [1],0%
same,%Inh,HASPIN,28%
same,%Inh,HCK,76%
same,%Inh,HIPK1,42%
same,%Inh,HIPK2,59%
same,%Inh,HIPK3,20%
same,%Inh,HIPK4,10%
same,%Inh,HPK1,37%
same,%Inh,HUNK,2%
same,%Inh,ICK,0%
same,%Inh,IGF1R,0%
